TR-FRET ratio data for 31 compounds are collected here from PubChem BioAssay AID1049 (The Scripps Research Institute Molecular Screening Center, 2008).

Molecules are shown by their SMILES. The whole screen tested about 200,000 compounds, of which about 780 (0.39%) were called active. Rule as the data show it: active = TR-FRET ratio above about 2000; inactive = the rest. Only a selection was taken, and actives are over-represented in it overall.

This experiment in a line: detection-format interference in TR-FRET ratio – biochemical, artefact control for PPARgamma SRC-2 agonist project, primary screen (AID 1049). The following applies: TR-FRET artefact counter-screen; at 8 µM; hits give high values.
In the case of `COCC(=O)Nc1nnc(COc2ccccc2)s1`, the TR-FRET ratio is 1270 (inactive).
The same measure for `O=c1[nH]cnc2c1c(-c1ccccc1)cn2-c1ccc(F)cc1`: 1650 (inactive).
The same measure for `O=C(CSc1nnc(SCc2ccc(Cl)cc2)s1)N/N=C/c1ccccc1Cl`: 1600 (inactive).
Take `O=C(Nc1cccc(CCc2ccccn2)c1)c1ccc(Cl)cc1`: the TR-FRET ratio is 1410 (inactive).
Turning to `COc1ccc(NC(=O)CSc2nc(C)cs2)cc1`, the TR-FRET ratio was 1520 (inactive).
In the case of `Cc1cccc2cc(C#N)c(N3CCCC3)nc12`, the TR-FRET ratio was 1510 (inactive).
The same measure for `COc1ccc(OC)c(Cc2nnc(CCC(=O)NC3CCCC3)o2)c1`: 1590 (inactive); for `COc1ccc(-n2c(O)c(C=NCC(c3ccco3)N3CCCC3)c3ccccc3c2=O)cc1OC` (stereo unspecified): 1590 (inactive).
The same measure for `Cc1nn(CC#N)c(=O)n1N(C)c1ncc(C(F)(F)F)cc1Cl`: 1490 (inactive).
On to `CN1CCN(/N=C/c2ccc(C#N)cc2)CC1`, for which the TR-FRET ratio is 1460 (inactive).
With `Cc1cc(C)c(NC(=O)CS(=O)CC(=O)Nc2cccnc2)c(C)c1` (stereo unspecified), the TR-FRET ratio was 1340 (inactive).
As to `O=C(O)Cc1sc(-c2ccccc2)nc1-c1cccs1`, the TR-FRET ratio was 2400 (active).
The same measure for `C/C=C(\C)C(=O)NCCN1C2=NC[C@H](Cc3ccc(O)cc3)N2C[C@@H]1Cc1ccc(OC)cc1`: 1390 (inactive).
On to `Nc1c(NCCc2ccccc2)c2ccccc2oc1=O`, for which the TR-FRET ratio is 1500 (inactive).
Consider `COc1ccc(OC)c(C(=O)CSc2nnc(-c3cccs3)o2)c1`, for which the TR-FRET ratio is 1750 (inactive).
`COc1ccc(/C(O)=C2/C(=O)C(=O)N(c3nc(C)c(C)s3)C2c2ccco2)cc1` (stereo unspecified): the TR-FRET ratio was 2180 (active).
In the case of `CCN=C1S/C(=C\c2cc(Br)ccc2OCC(=O)OCC)C(=O)N1CC`, the TR-FRET ratio is 1500 (inactive).
With `CCOc1ccc(N2C(=O)Nc3ccccc3C2(O)C(=O)NCc2ccco2)cc1` (stereo unspecified), the TR-FRET ratio was 1700 (inactive).
For `CCc1nnc(NS(=O)(=O)c2ccc(N=Cc3c(C)[nH]n(-c4ccc(C)cc4)c3=O)cc2)s1`, the TR-FRET ratio is 1630 (inactive).
The same measure for `O=C(NCc1ccco1)c1cc(-c2cccnc2)nc2ccc(Cl)cc12`: 1650 (inactive).
`CCOC(=O)c1sc(NC(=O)CSc2n[nH]c(CC)n2)nc1C`: the TR-FRET ratio is 1730 (inactive).
Regarding `Fc1ccc(COc2cccc(-c3n[nH]c(=S)o3)c2)cc1`, the TR-FRET ratio was 2890 (active).
With `COC(=O)c1ccc(-c2noc(CN(Cc3ccccn3)CC3CCCO3)n2)cc1` (stereo unspecified), the TR-FRET ratio is 1700 (inactive).
As to `O=C(/C=C/Nc1ccccc1OC(F)(F)F)C(F)(F)F`, the TR-FRET ratio is 1490 (inactive).
On to `COc1cccc(-c2ccc(SCC(=O)N3CCN(c4ccccc4)CC3)nn2)c1`, for which the TR-FRET ratio was 1690 (inactive).
Turning to `CCN(CC)CCCNC(=O)c1cc(-c2cccc(Cl)c2)on1`, the TR-FRET ratio was 1610 (inactive).
With `OCC1(CCc2ccccc2)CCN(Cc2ccc3nsnc3c2)CC1`, the TR-FRET ratio is 2040 (active).
With `NC1=NC(=O)C(Cc2cccc(Cl)c2)S1` (stereo unspecified), the TR-FRET ratio was 1490 (inactive).
In the case of `O=C(CSc1cccc2cccnc12)N/N=C/c1cccnc1`, the TR-FRET ratio is 2120 (active).
As to `COc1ccc(Cl)cc1C(=O)NCc1cn(C)nc1C`, the TR-FRET ratio was 1670 (inactive).
As for `O=C(NCc1ccco1)c1cc2sccc2n1Cc1ccc(F)cc1`, the TR-FRET ratio was 1520 (inactive).
